Compounds with a hit are over-represented: about 6% of the library has one in this group of screens.
D1 agonist: activates the human D1 dopamine receptor. actives 1% (n = 360,000). AID 504660. activation, % at 2 µM. HEK293 T-REx D1 cells, calcium flux, agonist mode. P21728; in the data active means activation above about 30%
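Tetracycline-induced HEK293 TREx D1 cells, force-coupled to calcium signalling, were dye-loaded with a no-wash calcium kit. Compound was pin-added after a 10 s baseline. Fluorescence was read kinetically at 1 cycle/s for 180 s, with calcium rises flagged as agonism.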
D1 potentiator: potentiators of human D1 dopamine receptor. P21728. HEK293 TREx D1 cells, calcium flux, dopamine EC20 potentiation. potentiation, % at 10 µM. actives 0.036% (n = 360,000); in the data active means potentiation above about 30%
D1 antag: blocks dopamine activation of the human D1 receptor; HEK293 TREx D1 cells, calcium flux, dopamine EC80; active compounds read low; activity change, negative = inhibition, % at 10 µM; actives 3.2% (n = 360,000); AID 504652; in the data active means activity change below about -30%
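Inducible Hek293 Trex D1 cells (tetracycline, overnight, 30 C). Calcium dye 30–90 min RT. Antagonist mode: EC80 dopamine added after 180 s compound read.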
D3 ag: activates the human D3 dopamine receptor. P35462. D3R DiscoveRx beta-arrestin cells, luminescence, 90 min. max activation, %. actives 0.58% (n = 410,000). AID 652048; in the data active means max activation above about 30%
Target sequence (P35462 whole entry, looked up): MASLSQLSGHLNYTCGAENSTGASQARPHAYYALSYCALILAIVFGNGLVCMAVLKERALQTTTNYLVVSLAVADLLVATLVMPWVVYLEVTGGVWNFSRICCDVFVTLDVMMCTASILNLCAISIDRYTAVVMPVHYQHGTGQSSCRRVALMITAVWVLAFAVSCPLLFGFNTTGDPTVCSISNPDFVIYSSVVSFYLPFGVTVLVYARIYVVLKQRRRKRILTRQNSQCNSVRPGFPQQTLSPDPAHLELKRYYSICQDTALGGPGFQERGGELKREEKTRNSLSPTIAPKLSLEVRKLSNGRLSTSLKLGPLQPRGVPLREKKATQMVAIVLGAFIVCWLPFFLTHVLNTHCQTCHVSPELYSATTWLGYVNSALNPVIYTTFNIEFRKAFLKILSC
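Cells at 1500/well, incubated overnight, then treated with pinned compounds (dopamine as control) for 90 min at 37 degrees C. DiscoveRx reagent added for 30 - 60 minutes at room temperature; luminescence read.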
DRD3 antagonist: antagonists of human D3 dopamine receptor; actives 2.5% (n = 360,000); P35462; D3R cells, DiscoveRx beta-arrestin luminescence, antagonist mode; active compounds read low; AID 652054; max response, negative = inhibition, %; in the data active means max response below about -50%
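Cells plated overnight at 1500 cells/well, then exposed to library compounds with dopamine controls for 90 minutes at 37 degrees C. DiscoveRx reagent added for 30–60 minutes at room temperature; luminescence read, quantitative HTS format.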
Of the large screens only hits and unclear results are named; the others gave an inactive call; ! = a repeat was not active.

Nc1nonc1-n1nnc(C(=O)N/N=C/c2ccncc2)c1CSc1ccccc1	D1 antag -47.3
CCc1ccc(C(c2ccc(CC)cc2)C(Cl)Cl)cc1	DRD3 antagonist -110 (no result: D1 antag)
CCOC(=O)C1CCN(c2ncnc3c2cnn3-c2ccc(OC)cc2)CC1	D3 ag 32.9
Cc1cccc(NC(=S)NNC(=O)c2ccc3c(c2)OCO3)c1	DRD3 antagonist -59.1
O=[N+]([O-])c1ccc(Cl)c(/C=N/N2CCN(Cc3ccccc3Cl)CC2)c1	DRD3 antagonist -51
COc1cccc(NC(=O)CCc2nc(-c3ccc(C(C)(C)C)cc3)no2)c1	none (no result: DRD3 antagonist)
COc1ccc(S(=O)(=O)N2CCOCC2)cc1NC(=O)COc1cccnc1[N+](=O)[O-]	DRD3 antagonist -63
CCc1nc2c(OCCC3CCCCC3)cccn2c1N(C)C(=O)c1ccc(C)cc1	DRD3 antagonist -55.6 (no result: D1 agonist, D1 potentiator, D1 antag)
CCc1cccc(NC(=O)c2cc3c(=O)[nH]c4ccccc4c3n2C)c1	none (no result: DRD3 antagonist)
Cn1c(CNS(=O)(=O)c2ccc(F)cc2)n[nH]c1=S	none
COC(=O)c1cccc(NS(=O)(=O)c2ccc(OC)c(OC)c2)c1C	none
CNS(=O)(=O)c1cc(-c2nnc(Nc3ccc(NC(C)=O)cc3)c3ccccc23)ccc1C	none
Cc1cccc(N2CCN(C(=O)C3CCCN(S(=O)(=O)c4ccc5c(c4)oc(=O)n5C)C3)CC2)c1C (centres undefined)	D1 antag -30.8 (no result: DRD3 antagonist)
COc1ccc(S(=O)(=O)N2CCC(Oc3cccc(C(F)(F)F)c3)CC2)cc1OC	D1 antag -36 (no result: DRD3 antagonist)
C/C(=N\NC(=O)c1ccc(F)cc1)c1ccccn1	DRD3 antagonist -113
CCOC(=O)CC(NCc1ccc(OC)c(OCC)c1)c1ccc(C)cc1 (centres undefined)	DRD3 antagonist -51
COc1ccc(NC(=O)c2cn(CC(C)C)c(=O)c3cc(OC)c(OC)cc23)cc1Cl	none (no result: DRD3 antagonist)
COc1ccc(Nc2cc(C(=O)NCCCN(C)Cc3ccccc3)c3ccccc3n2)cc1OC	none (no result: DRD3 antagonist)
Cc1noc(-c2ccc(C(F)(F)F)cc2)c1NC(=O)Nc1ccc(Cl)cc1	D1 antag -42
Cc1ccc(-n2nc(C)c3c(C(F)(F)F)cc(-c4cccnc4)nc32)cc1C	D1 antag -49.9 (no result: DRD3 antagonist)
Oc1cnc2ccccc2c1CN1CCOCC1	DRD3 antagonist -77
CCOC(=O)c1cccc(NC(=O)C2Cc3ccccc3N2C(=O)c2ccccc2)c1 (centres undefined)	none (no result: DRD3 antagonist)
Cc1ccc(-c2nn(-c3ccccc3)c3[nH]c(=O)c(CNCc4ccccc4)cc23)cc1	DRD3 antagonist -65
COc1cc(C2c3c(oc4ccc(F)cc4c3=O)C(=O)N2Cc2ccc3c(c2)OCO3)ccc1O (centres undefined)	none (no result: DRD3 antagonist)
CC(C)=CCC[C@](C)(O)C1CC[C@]2(C)C1[C@H](O)CC1[C@@]3(C)CC[C@H](O[C@@H]4O[C@H](CO)[C@@H](O)[C@H](O)[C@H]4O[C@@H]4O[C@H](CO)[C@@H](O)[C@H](O)[C@H]4O)C(C)(C)C3CC[C@]12C (some centres undefined)	DRD3 antagonist -61 (no result: D1 agonist, D1 potentiator, D1 antag)
O=C(CSc1nc2ccccc2s1)N1c2ccccc2Sc2ccc(Cl)cc21	D1 antag -49
COc1cccc(Cn2c(=O)n(-c3ccc(Br)cc3F)c(=O)c3sc4ccccc4c32)c1	none (no result: DRD3 antagonist)
COc1ccc(CNC(=O)CN(C)Cc2ccccc2F)cc1OC	D1 antag -36
CCc1cc2c(cc3c(=O)n(CC(=O)NCCc4ccccc4)ncn32)s1	none (no result: DRD3 antagonist)
COc1cc(OC)cc(C(=O)NCC(=O)Nc2ccc(C)c(Cl)c2)c1	none
CCOC(=O)c1ccc2c(c1)nc(SCC(=O)N1CCCCC1)n2CC	none
Cc1cc(=O)oc2c3c4c(cc12)OCCN4CCC3	none
Cc1cccc(N2CCN(C(c3cccs3)c3nnnn3C(C)(C)C)CC2)c1C (centres undefined)	none
Cc1ccc2c(c1)C(=O)CC1(CCCCCC1)O2	DRD3 antagonist -115
COc1ccc(CCN2CC(C(=O)OCC(=O)N(C)Cc3ccccc3)CC2=O)cc1OC (centres undefined)	D1 antag -34.6
CCCCn1c(=N)n(CCOc2ccccc2OC)c2ccccc21	D1 agonist 33 (no result: DRD3 antagonist)
CCC(=O)N/N=C/c1ccc(-c2ccc([N+](=O)[O-])cc2)o1	none
COC(=O)[C@]1(Cc2ccccc2)N[C@H](CN(C)C(=O)Nc2ccc(OC)cc2)[C@@H]2C(=O)N(C)C(=O)[C@@H]21	DRD3 antagonist -53 (no result: D1 agonist, D1 potentiator, D1 antag)
COc1cc(C2/C(=C(\O)c3ccc4c(c3)OCCO4)C(=O)C(=O)N2Cc2ccco2)cc(OC)c1OC (centres undefined)	D1 antag -33.1
O=C(CC1Sc2ccccc2NC1=O)NCc1ccccc1 (centres undefined)	none
Cc1cccc(-c2nnn3c2nc(NCCc2ccc(S(N)(=O)=O)cc2)c2cc(Cl)ccc23)c1	none (no result: DRD3 antagonist)
NC(N)=NC(N)=Nc1cccc2ccccc12	none
COc1ccc(Cn2c(=O)n(Cc3ccco3)c(=O)c3oc4ccccc4c32)cc1	none (no result: DRD3 antagonist)
Oc1ccc(COC2CCN(Cc3ccccc3)C2)c2cccnc12 (centres undefined)	none (no result: D3 ag, DRD3 antagonist)
CCc1ccc(NC(=O)NCCCN2CCCC2=O)cc1	none
CCCCN(C)C(=O)C1CCC(CNS(=O)(=O)c2ccc3c(c2)CC(C)N3C(C)=O)CC1 (centres undefined)	D1 antag -35.8!
Cc1cccc2sc(N(CCCN(C)C)C(=O)c3ccc(C(=O)c4ccccc4)cc3)nc12	D1 antag -31, DRD3 antagonist inconclusive
COc1ccc(C2CC(c3cccc(C)c3)n3nc(N)nc3N2)cc1 (centres undefined)	D1 antag -31
O=C(CC1Oc2ccccc2NC1=O)NC1CCCC1 (centres undefined)	D1 antag -40
[C-]#[N+][C@H](O[C@@H]1O[C@H](CO)[C@@H](O)[C@H](O)[C@H]1O)c1ccccc1	none (no result: D1 agonist, D1 potentiator, D1 antag)
CC(C)c1nn2c(=O)cc(COC(=O)c3ccc(NC(=O)c4cccs4)cc3)nc2s1	none (no result: DRD3 antagonist)
O=C(Nc1ccccc1)NC1CCN(Cc2ccccc2)CC1	none (no result: D3 ag, DRD3 antagonist)
CCN(C(=O)CCc1nc(-c2ccc(OC)cc2)no1)c1cc(OC)ccc1OC	D1 antag -49.0
Cc1cc(C)c(NC(=O)C(C)N2CCCCCC2)c(C)c1 (centres undefined)	none
CCOc1ccc(C(=O)N/N=C/c2cc([N+](=O)[O-])cs2)cc1	none
CCOC(=O)c1c(C)sc(-c2c(-c3cc(C)ccc3C)[nH]c3c2c(=O)[nH]c(=O)n3C)c1O	none (no result: DRD3 antagonist)
CCC(=O)Nc1ccc2c(c1)nc(CCN1CCCCC1)n2C	none
COc1ccc(C(=O)NCCn2cc(SCC(=O)NCC3CCCO3)c3ccccc32)cc1 (centres undefined)	none
CN1CCN(C(=O)C2CCCCC2)CC1	none (no result: D1 agonist, D1 potentiator, D1 antag, DRD3 antagonist)
CCOc1cc(/C=N/n2c(COc3ccccc3)n[nH]c2=S)ccc1O	D1 agonist 102
Cc1cc(Nc2ccccc2)nc(NCc2ccccc2)n1	DRD3 antagonist inconclusive
Cc1ccc(C)c(N2CCN(C(=O)C3CCN(Cc4nc(-c5cccc(Cl)c5)oc4C)CC3)CC2)c1	none (no result: DRD3 antagonist)
CCOc1ccc(CNC(=O)COc2cc(=O)n(C)c3ccccc23)cc1	none (no result: DRD3 antagonist)
Cc1ccc2c(c1)-c1c(cnc3cc(-c4ccc(F)cc4)nn13)CO2	none (no result: DRD3 antagonist)
c1ccc(OCCN2CCNCC2)cc1	none (no result: D1 agonist, D1 potentiator, D1 antag)
